Experimental data published in PubChem BioAssay (EPA / NIEHS).
Inconclusive results are not listed. Active and inactive are the calls of the source. How the source made its calls: active means hit-call score of the fitted dose curve at least 0.9, where 1 is the maximum; inconclusive means response in the unintended direction; inactive means score below 0.9.

Molecular target: human Retinoic Acid Receptor beta (RARb), RARB (gene 5915) (UniProt P10826)
Experiment: ATG_RARb_TRANS: Attagene TRANS-FACTORIAL HepG2 Assay for human Retinoic Acid Receptor beta (AID 2283004)
Procedure: ATG_TRANS is a cell-based, multiplexed-readout assay that uses HepG2, a human liver cell line, with measurements taken at 24 hours after chemical dosing in a 24-well plate.ATG_RARb_TRANS is one of 30 assay component(s) measured or calculated from the ATG_TRANS assay. It is designed to make measurements of mRNA induction, a form of inducible reporter, as detected with fluorescence intensity signals by Reverse transcription polymerase chain reaction (RT-PCR) and Capillary electrophoresis technology.Data from the assay component ATG_RARb_TRANS was analyzed into 1 assay endpoint. This assay endpoint, ATG_RARb_TRANS, was analyzed in the positive analysis fitting direction relative to DMSO as the negative control and baseline of activity. Using a type of inducible reporter, measures of mRNA for gain-of-signal activity can be used to understand the reporter gene at the transcription factor-level as they relate to the gene RARB. Furthermore, this assay endpoint can be referred to as a primary readout, because this assay has produced multiple assay endpoints where this one serves a reporter gene function. To generalize the intended target to other relatable targets, this assay endpoint is annotated to the nuclear receptor intended target family, where the subfamily is non-steroidal.
Human liver HepG2 cells are transiently transfected with multiple reporter transcription units (MRTUs) in 6-well plates using FuGene 6 reagent (Roche; 3 ml FuGene/1 mg DNA). The MRTU constructs are regulated by a cis-regulating element (promoter). […] A major difference between the CIS and TRANS system is that in CIS activities of endogenous TFs are measured, whereas the TRANS assay evaluates changes in activities of exogenous, chimeric NR-Gal4 proteins. […] At the end of 24 hour incubation, total RNA was isolated using TriZol reagent (Invitrogen). The isolated RNA is then reverse-transcribed using oligo(dT) primer and Mo-MLV reverse transcriptase (Invitrogen) with DNAse I (Ambion) treatment for 30 min. The one-tenth of the produced cDNA was amplified by PCR using Taq DNA polymerase (Invitrogen) and two reporter sequence-specific primers. The PCR products were fluorescently labeled by primer extension with 6-arboxyfluorescein (6-FAM) 5'-labeled reporter sequence-specific primer (2 min at 95 C, 20 s at 68 C and 10 min at 72 C) and these products were digested with 5U of HpaI (New England Biolabs) for 2h at 37 C. The fragments were purified using Qiaquick PCR columns (Qiagen), analyzed on an ABI 3130xL genetic analyzer (Applied Biosystems) with peak positions identified by using a set of X-rhodamine (ROX)-labeled MapMarker1000 molecular weight standards (BioVentures). The raw capillary electrophoresis data was processed using Attagraph software (Attagene).

human Retinoic Acid Receptor beta (RARb), RARB (gene 5915), sequence (P10826 whole entry, looked up): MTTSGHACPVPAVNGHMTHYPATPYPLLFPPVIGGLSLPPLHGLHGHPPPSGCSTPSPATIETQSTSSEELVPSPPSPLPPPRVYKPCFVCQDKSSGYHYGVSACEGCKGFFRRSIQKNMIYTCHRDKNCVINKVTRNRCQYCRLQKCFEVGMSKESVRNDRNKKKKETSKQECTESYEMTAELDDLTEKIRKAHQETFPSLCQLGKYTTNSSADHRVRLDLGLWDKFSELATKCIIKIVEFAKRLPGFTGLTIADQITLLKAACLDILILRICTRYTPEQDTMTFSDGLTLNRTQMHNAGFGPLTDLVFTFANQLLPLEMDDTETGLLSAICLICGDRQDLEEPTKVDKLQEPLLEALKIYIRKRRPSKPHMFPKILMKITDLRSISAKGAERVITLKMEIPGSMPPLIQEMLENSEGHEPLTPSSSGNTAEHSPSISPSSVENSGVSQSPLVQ

Q: `NC(=O)C(F)(F)C(F)(F)F` was tested. Which outcome did it give?
A: inactive

Q: For `CC(C)Nc1ccc(Nc2ccccc2)cc1`, which outcome is on record?
A: inactive

Q: Which outcome does the source give for `FC(F)(F)c1ccc(Cl)cc1` here?
A: inactive

Q: For `Cc1ccc(O)cc1C`, which outcome is on record?
A: inactive

Q: `CCCCCCCc1ccc(O)cc1` was tested. Which outcome did it give?
A: inactive

Q: How did the outcome turn out when `CC(C)CBr` was run?
A: inactive

Q: For `N#Cc1c(-c2ccc(Cl)cc2)[nH]c(C(F)(F)F)c1Br`, which outcome is on record?
A: inactive

Q: With `OCC(F)(F)OC(F)(F)C(F)(F)OC(F)(F)C(F)(F)OC(F)(F)F` as the compound, how does the outcome read?
A: inactive

Q: With `OCC(F)(F)OC(F)(F)C(F)(F)OC(F)(F)CO` as the compound, how does the outcome read?
A: inactive

Q: How did the outcome turn out when `N#Cc1ccc(O)cc1` was run?
A: inactive

Q: With `CCCCC(CC)COP(=O)(Oc1ccccc1)Oc1ccccc1` (stereo not given) as the compound, how does the outcome read?
A: inactive

Q: `Cc1c([N+](=O)[O-])cc2c(c1[N+](=O)[O-])C(C)(C)CC2(C)C` was tested. Which outcome did it give?
A: inactive

Q: How did the outcome turn out when `O=C(O)C(F)(F)C(F)(F)C(=O)O` was run?
A: inactive

Q: `Clc1ccc(Oc2ccccc2)cc1` was tested. Which outcome did it give?
A: inactive

Q: For `CC(O)C(F)(F)C(F)(F)F` (stereo not given), which outcome is on record?
A: inactive

Q: For `c1cc2c3c(cccc3c1)CC2`, which outcome is on record?
A: inactive

Q: With `CCCCc1ccc(O)cc1` as the compound, how does the outcome read?
A: inactive

Q: How did the AC50 turn out when `ClC1=C(Cl)C2(Cl)C3C(Cl)C(Cl)CC3C1(Cl)C2(Cl)Cl` (stereo not given) was run?
A: 24.3 µM (active)

Q: Which outcome does the source give for `CCCN(CCC)c1c([N+](=O)[O-])cc(C(C)C)cc1[N+](=O)[O-]` here?
A: inactive

Q: How did the outcome turn out when `CCNc1nc(Cl)nc(NC(C)(C)C)n1` was run?
A: inactive

Q: For `O=C(O)C(F)(OC(F)(F)C(F)(F)C(F)(F)F)C(F)(F)F` (stereo not given), which outcome is on record?
A: inactive

Q: For `CN(C)C(=O)Cl`, which outcome is on record?
A: inactive

Q: How did the outcome turn out when `CO/N=C(/C(=O)OC)c1ccccc1COc1ccccc1C` was run?
A: inactive

Q: Which outcome does the source give for `COC(=O)C(F)(F)C(F)(F)OC(F)(C(F)(F)F)C(F)(F)OC(F)=C(F)F` (stereo not given) here?
A: inactive

Q: For `Cn1[nH]nnc1=S`, which outcome is on record?
A: inactive

Q: How did the outcome turn out when `CC(O)C#N` (stereo not given) was run?
A: inactive

Q: How did the outcome turn out when `FC(F)(F)C(F)(C(F)(F)F)C(F)(F)C(F)(F)CC1CO1` (stereo not given) was run?
A: inactive

Q: With `CCOC(=O)c1ccccc1C(=O)OCC` as the compound, how does the outcome read?
A: inactive

Q: How did the outcome turn out when `Nc1ccc2ccccc2c1` was run?
A: inactive

Q: `CCCCOCCOP(=O)(OCCOCCCC)OCCOCCCC` was tested. Which outcome did it give?
A: inactive
